The results in this text go back to the antibiotic and cytotoxicity screens of Wong et al. (2023).

Out of some 39,000 compounds screened, about 1,500 (3.8%) were called active. The sample holds actives, similar compounds and a random draw of the others, so the mix is not that of the screen.

The experiment has as its system HSkMC (human skeletal muscle cells). The experiment in a line: cytotoxicity call (relative viability < 0.9). The conditions noted are these: 10 µM.
Turning to `C[C@@H]1CN([C@H](C)CO)C(=O)c2cc(NC(=O)Nc3ccc(C(F)(F)F)cc3)ccc2O[C@@H]1CN(C)Cc1ccc(C(=O)Nc2ccccc2N)cc1`, the cytotoxicity call is “inactive”.
As for `Cc1ccc(S(=O)(=O)Nc2ccc3c(c2)C(=O)N([C@@H](C)CO)C[C@@H](C)[C@H](CN(C)Cc2ccc(C(F)(F)F)cc2)OCCCC[C@H](C)O3)cc1`, the entry is “inactive”.
As to `Cc1cc(C(=O)Nc2cccc3c2O[C@H](CN(C)S(=O)(=O)c2ccc(F)cc2)[C@@H](C)CN([C@H](C)CO)C3=O)n(C)n1`, the cytotoxicity call was “inactive”.
As for `CN(C)c1cncc(C(=O)O)c1`, the entry is “inactive”.
As for `COc1ccccc1C#Cc1ccc2c(c1)O[C@H](CN(C)Cc1ccncc1)[C@H](C)CN([C@H](C)CO)S2(=O)=O`, the entry is “inactive”.
Take `Cc1ccc(S(=O)(=O)N(C)C[C@@H]2Oc3ccc(NS(=O)(=O)c4ccc(F)cc4)cc3CC(=O)N([C@@H](C)CO)C[C@@H]2C)cc1`: the cytotoxicity call was “inactive”.
As for `C[C@@H]1CN([C@@H](C)CO)C(=O)c2cc(NC(=O)Nc3ccc(C(F)(F)F)cc3)ccc2O[C@H]1CN(C)Cc1ccc2c(c1)OCO2`, the entry is “active”; as for `COc1ccc(CN(C)C[C@H]2Oc3ccc(NC(=O)Nc4ccc(C(F)(F)F)cc4)cc3C(=O)N([C@H](C)CO)C[C@@H]2C)cc1`, “inactive”.
As for `C[C@H]1CN([C@@H](C)CO)C(=O)c2cc(NC(=O)Nc3ccc(C(F)(F)F)cc3)ccc2O[C@@H]1CN(C)S(=O)(=O)c1ccc(F)cc1`, the entry is “inactive”; as for `COc1ccc(NC(=O)N(C)C[C@@H]2Oc3ccc(NS(=O)(=O)c4c(C)noc4C)cc3C(=O)N([C@@H](C)CO)C[C@@H]2C)cc1`, “inactive”; as for `COc1ccc(NC(=O)Nc2ccc3c(c2)C(=O)N([C@H](C)CO)C[C@H](C)[C@@H](CN(C)C(=O)NC2CCCCC2)OCCCC[C@@H](C)O3)cc1`, “inactive”.
On to `Cc1ccc(S(=O)(=O)Nc2ccc3c(c2)C(=O)N([C@H](C)CO)C[C@@H](C)[C@@H](CN(C)Cc2ccc(C(F)(F)F)cc2)O3)cc1`, for which the cytotoxicity call was “active”.
For the molecule `Cc1noc(C)c1NC(=O)N(C)C[C@H]1OCCCC[C@H](C)Oc2ccc(NS(=O)(=O)c3ccc(F)cc3)cc2C(=O)N([C@@H](C)CO)C[C@H]1C`, the cytotoxicity call was “inactive”.
With `C[C@H](CO)N1C[C@H](C)[C@H](CN(C)Cc2ccc(O)cc2)OCc2ccccc2-c2c(n(C)c3ccccc23)C1=O` the entry was “inactive”.
As for `O=C1CCNc2cc3ccccc3cc21`, the entry is “active”; as for `C[C@@H]1CCCCO[C@H](CN(C)Cc2ccc(C(=O)O)cc2)[C@H](C)CN([C@H](C)CO)C(=O)c2cc(NC(=O)Nc3ccc(F)cc3)ccc2O1`, “inactive”; as for `COc1ccc(CN(C)C[C@H]2OCCCC[C@H](C)Oc3ccc(NC(=O)Nc4ccc(C(F)(F)F)cc4)cc3C(=O)N([C@H](C)CO)C[C@H]2C)cc1`, “active”.
As for `CC(C)(C)c1cc(C(=O)NN)no1`, the entry is “inactive”.
In the case of `COc1cc(C=CC(=O)N2CCCCCCC2)cc(OC)c1OC`, the cytotoxicity call is “inactive”.
With `C=c1cc(C)ccc1=C1NN=C(NC(=O)CC)O1` the entry was “inactive”.
Turning to `C[C@@H]1CN([C@H](C)CO)C(=O)c2cc(NC(=O)Cn3cnnn3)ccc2O[C@H]1CN(C)CC1CCCCC1`, the cytotoxicity call is “inactive”.
As to `O=C(N[C@H]1C=C[C@H](CC(=O)N2CCOCC2)O[C@H]1CO)c1ccc2c(c1)OCO2`, the cytotoxicity call was “inactive”.
As for `CNC(=O)CN1CCN2CCN(CC(=O)NC)CC(=O)[O][Gd]([O]C(=O)C2)[O]C(=O)C1`, the entry is “inactive”; as for `C[C@@H]1CCCCO[C@@H](CN(C)Cc2ccc(Cl)c(Cl)c2)[C@H](C)CN([C@H](C)CO)C(=O)c2cc(NC(=O)c3ccccc3)ccc2O1`, “active”.
With `C[C@H]1CN([C@@H](C)CO)C(=O)c2cc(NC(=O)Nc3ccc(C(F)(F)F)cc3)ccc2O[C@@H]1CN(C)Cc1ccc(Cl)c(Cl)c1` the entry was “inactive”; with `C[C@H]1CN([C@@H](C)CO)C(=O)Cc2cc(NS(=O)(=O)c3ccc(Cl)cc3)ccc2O[C@H]1CN(C)C(=O)Nc1ccc(C(F)(F)F)cc1`, “inactive”; with `Cc1ccc(S(=O)(=O)Nc2ccc3c(c2)C(=O)N([C@@H](C)CO)C[C@@H](C)[C@H](CN(C)C(=O)Nc2ccc(F)cc2)OCCCC[C@@H](C)O3)cc1`, “inactive”.
With `COC(=O)C=Cc1cc(OC)c(OC)c(OC)c1` the entry was “inactive”; with `CCN(CC)CCOc1ccc(C(=C(Cl)c2ccccc2)c2ccccc2)cc1.O=C(O)CC(O)(CC(=O)O)C(=O)O`, “inactive”; with `C[C@H]1CN([C@@H](C)CO)C(=O)c2cccc(NC(=O)c3nc4ccccc4s3)c2O[C@H]1CN(C)S(C)(=O)=O`, “inactive”.
As to `CC(C)(C)NCCCCOc1ccc(Cl)cc1C(C)(C)C`, the cytotoxicity call was “inactive”.
As for `C[C@@H]1CN([C@@H](C)CO)C(=O)c2ccccc2-c2ccccc2CO[C@H]1CN(C)C(=O)N[C@H](C)c1ccccc1`, the entry is “inactive”; as for `Cc1ccc(S(=O)(=O)N2C[C@@H](O)COC[C@H]3O[C@H](CC(=O)NCc4cccc(C(F)(F)F)c4)CC[C@@H]32)cc1`, “inactive”.
On to `C[C@@H]1CCCCO[C@@H](CN(C)Cc2ccccc2)[C@H](C)CN([C@@H](C)CO)C(=O)c2cc(NC(=O)Nc3cccc4ccccc34)ccc2O1`, for which the cytotoxicity call is “inactive”.
Take `CC=C(C)C(=O)O[C@H]1[C@H](OC(C)=O)[C@]2(CO)[C@H](O)C[C@]3(C)C(=CC[C@@H]4[C@@]5(C)CC[C@H](O[C@@H]6O[C@H](C(=O)O)[C@@H](O[C@@H]7O[C@H](CO)[C@@H](O)[C@H](O)[C@H]7O)[C@H](O)[C@H]6O[C@@H]6O[C@H](CO)[C@@H](O)[C@H](O)[C@H]6O)[C@](C)(CO)[C@@H]5CC[C@]43C)[C@@H]2CC1(C)C`: the cytotoxicity call is “active”.
`C[C@H](CO)N1C[C@H](C)[C@@H](CN(C)S(=O)(=O)c2cn(C)cn2)Oc2c(NC(=O)c3ccc(-c4nccs4)cc3)cccc2C1=O`: the cytotoxicity call was “inactive”.
Regarding `C=CCOC(=O)[C@@H]1[C@@H]2C=C[C@@]3(O2)[C@@H]1C(=O)N(CCCCCCO)[C@H]3C(=O)N(CC=C)Cc1ccccc1`, the cytotoxicity call was “active”.
With `C[C@@H](O)C#Cc1ccc2c(c1)O[C@H](CN(C)C(=O)C1CCCCC1)[C@@H](C)CN([C@@H](C)CO)S2(=O)=O` the entry was “inactive”; with `COc1ccc2c3c(n(c2c1)C)[C@@H](CO)N(C[C@]13CN(C1)C(=O)C)C(=O)CN1CCOCC1`, “inactive”.
As to `CO[C@H]1O[C@H](CO)[C@@H](OC(=O)Nc2ccccc2-c2ccccc2)[C@H](OC(=O)Nc2ccc3c(c2)OCO3)[C@H]1OC(=O)Nc1ccc2c(c1)OCO2`, the cytotoxicity call is “inactive”.
As for `C[C@H](CO)N1C[C@H](C)[C@@H](CN(C)C(=O)Nc2cccc3ccccc23)Oc2c(NC(=O)Nc3ccc(F)cc3)cccc2C1=O`, the entry is “inactive”; as for `C[C@@H]1CN([C@@H](C)CO)C(=O)Cc2cc(NC(=O)Nc3cccc4ccccc34)ccc2O[C@@H]1CN(C)Cc1ccc2c(c1)OCO2`, “inactive”.
Consider `Cc1noc(C)c1NC(=O)N(C)C[C@H]1Oc2ccc(NS(=O)(=O)c3c(C)noc3C)cc2C(=O)N([C@@H](C)CO)C[C@@H]1C`, for which the cytotoxicity call is “inactive”.
As to `Cc1ccc(NC(=O)Nc2cc(C(F)(F)F)ccc2F)cc1Nc1ccc2c(c1)NC(=O)/C2=C\c1ccc[nH]1`, the cytotoxicity call was “active”.
As for `C[C@@H]1CCCCO[C@H](CN(C)Cc2ccc(C(=O)O)cc2)[C@@H](C)CN([C@H](C)CO)C(=O)c2cc(NC(=O)Nc3ccc4c(c3)OCO4)ccc2O1`, the entry is “inactive”.
Take `C[C@@H]1CN([C@@H](C)CO)C(=O)c2cc(-c3cccc(C(=O)N(C)C)c3)cnc2O[C@@H]1CN(C)S(=O)(=O)c1cccc(F)c1`: the cytotoxicity call is “inactive”.
For the molecule `C[C@H]1CCCCO[C@H](CN(C)CC2CCCCC2)[C@@H](C)CN([C@@H](C)CO)C(=O)c2cc(NC(=O)Nc3cccc4ccccc34)ccc2O1`, the cytotoxicity call is “active”.
Take `C[C@H](CO)N1C[C@H](C)[C@@H](CN(C)CC2CC2)OCCCC[C@H](C)Oc2ccc(NC(=O)Nc3ccc(C(F)(F)F)cc3)cc2C1=O`: the cytotoxicity call was “inactive”.
As for `NCc1ccc(S(N)(=O)=O)cc1`, the entry is “inactive”; as for `Cc1ccc(S(=O)(=O)N(C)C[C@@H]2Oc3ccc(NC(=O)CCCN(C)C)cc3C(=O)N([C@@H](C)CO)C[C@@H]2C)cc1`, “inactive”; as for `COc1ccc(S(=O)(=O)Nc2ccc3c(c2)CC(=O)N([C@@H](C)CO)C[C@H](C)[C@@H](CN(C)Cc2ccc(Cl)c(Cl)c2)O3)cc1`, “inactive”.
As for `Cc1cc(C=Cc2ccc3cc(N(C)C)ccc3[n+]2C)c(C)n1-c1ccccc1.O=C([O-])c1cc2ccccc2c(Cc2c(O)c(C(=O)O)cc3ccccc23)c1O`, the entry is “active”.
As for `COc1ccccc1-c1ccc2c(c1)O[C@@H](CN(C)CC1CCOCC1)[C@@H](C)CN([C@@H](C)CO)S2(=O)=O`, the entry is “inactive”; as for `Cc1ccc(S(=O)(=O)Nc2ccc3c(c2)CC(=O)N([C@H](C)CO)C[C@@H](C)[C@H](CN(C)Cc2ccc(-c4ccccc4)cc2)O3)cc1`, “active”.
`COC(=O)CCc1c(c/2[nH]c1/C=C/1\N=C(/C=C/3\N=C(/C=C/4\N/C(=C2)[C@]2(C)[C@H](C(=O)OC)C(=CC=C42)C(=O)OC)C(=C3C=C)C)C(=C1CCC(=O)O)C)C`: the cytotoxicity call was “active”.
As for `COc1ccc(S(=O)(=O)Nc2ccc3c(c2)C(=O)N([C@H](C)CO)C[C@H](C)[C@H](CN(C)C(=O)Nc2ccc(F)cc2)OCCCC[C@H](C)O3)cc1`, the entry is “inactive”.
As for `C[C@H](CO)N1C[C@H](C)[C@H](CN(C)C(=O)Nc2ccc3c(c2)OCO3)OCCCC[C@H](C)Oc2ccc(NC(=O)CCCCCC(=O)Nc3ccccc3N)cc2C1=O`, the entry is “inactive”; as for `C[C@@H]1CN([C@H](C)CO)C(=O)Cc2cc(NS(=O)(=O)c3ccccc3)ccc2O[C@H]1CN(C)S(=O)(=O)c1cccs1`, “inactive”.
With `Cl.Cl.N=C(NCCCCCCNC(=N)NC(=N)Nc1ccc(Cl)cc1)NC(=N)Nc1ccc(Cl)cc1` the entry was “active”.
Turning to `C[C@@H]1CN([C@H](C)CO)C(=O)c2cc(NC(=O)Cc3ccccc3)ccc2O[C@H]1CN(C)Cc1ccc(Oc2ccccc2)cc1`, the cytotoxicity call is “inactive”.
With `C[C@@H]1CN([C@H](C)CO)C(=O)c2cc(NC(=O)NC3CCCCC3)ccc2O[C@H]1CN(C)Cc1ccc(Oc2ccccc2)cc1` the entry was “inactive”; with `C[C@H](CO)N1C[C@H](C)[C@@H](CN(C)S(=O)(=O)c2ccc(-c3ccccc3)cc2)OCc2cn(nn2)CCCC1=O`, “inactive”.
As for `COc1ccc([Si](C)(C)[C@H]2[C@H](CCn3cc([C@H](O)c4ccccc4)nn3)O[C@@]3(C(=O)N(C)c4c(Br)cc(C)cc43)[C@@H]2C)cc1`, the entry is “inactive”; as for `Cc1cc(-c2ccc(NN=C3C=Cc4c(S(=O)(=O)O)cc(S(=O)(=O)O)c(N)c4C3=O)c(C)c2)ccc1NN=C1C=Cc2c(S(=O)(=O)O)cc(S(=O)(=O)O)c(N)c2C1=O`, “inactive”; as for `CC(C)(O)C#Cc1ccc([C@H]2[C@H](CO)N3CCCCN(S(C)(=O)=O)C[C@@H]23)cc1`, “inactive”.
As for `Cn1cc(S(=O)(=O)N2CCN(c3ccc(F)cc3)CC2)c(=O)n(C)c1=O`, the entry is “inactive”.
Regarding `C[C@H]1CN([C@@H](C)CO)C(=O)c2c(c3ccccc3n2C)-c2ccccc2CO[C@@H]1CN(C)C(=O)Nc1cccc(Cl)c1Cl`, the cytotoxicity call is “active”.
As for `COc1ccccc1C#Cc1ccc2c(c1)O[C@@H](CN(C)Cc1cccnc1)[C@H](C)CN([C@H](C)CO)S2(=O)=O`, the entry is “active”; as for `C[C@@H]1CN([C@H](C)CO)C(=O)c2cc(N(C)C)ccc2O[C@@H](C)CCCCO[C@@H]1CN(C)S(=O)(=O)c1cn(C)cn1`, “inactive”.
